POLK inh = DNA polymerase kappa (human) inhibition | purified Pol kappa, fluorescent DNA synthesis assay, 10 min | Potency, µM (doses to about 107 µM), for the others: at the top dose activity, negative = inhibition, most hits filed as inhibitors | AID 588579 | Q9UBT6 | hit rate 0.53% among 400,000; further: on the % scale 0 is the no-effect control and ±100 the full control effect
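First, compounds were pin-transferred onto 10 nM Pol kappa. After 15 min at room temperature, substrate was added to 50 nM final. Fluorescence was then measured kinetically at 0 and 10 min.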
POLB inh = inhibitors of human DNA polymerase beta | P06746 | Pol beta primer extension/strand displacement, fluorescence kinetic | Potency, µM (doses to about 114 µM), inactives show at the top dose activity change, negative = inhibition, hits mostly inhibitors | hit rate 1.3% among 340,000 | AID 485314; further: on the % scale 0 is the no-effect control and ±100 the full control effect
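Enzyme-only controls used 10 nM Pol beta; buffer lacking enzyme served as negative control. Compound preincubated 15 min, then 50 nM substrate added; 0 and 10 min reads at room temperature.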
POLI inh = inhibitors of human DNA polymerase iota. Potency, µM (titrated, usually from 115 µM), for the others: at the highest dose activity, negative = inhibition, hits mostly inhibitors. AID 588590. Pol iota fluorescent replication assay, 10 min. Q9UNA4. hit rate 1% among 390,000
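Fluorescent replication assay read twice, at 0 min and 10 min after adding 50 nM (final) substrate. Enzyme (10 nM) and compounds were first incubated 15 min at room temperature; enzyme-free buffer wells were negative controls.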
Pol eta inh = blocks human DNA polymerase eta activity; hit rate 1.2% among 390,000; recombinant Pol eta, fluorescent DNA replication assay; Potency, µM (highest dose often 114 µM), without a hit: top-dose activity change, negative = inhibition, most hits filed as inhibitors; AID 588591; Q9Y253; further: on the % scale 0 is the no-effect control and ±100 the full control effect
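Pol eta at 10 nM preincubated with compounds 15 min at room temperature; reaction started with fluorescent substrate (50 nM final) and read kinetically at 0 and 10 min.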
APEX1 inh = inhibitors of human APE1 endonuclease | P27695 | recombinant APE1, TAMRA/BHQ-2 abasic DNA cleavage fluorescence | Potency, µM (series often up to 65.8 µM), without a hit: top-dose activity change, negative = inhibition, actives largely listed as inhibitors | hit rate 0.35% among 350,000;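 further: plate controls were vehicle for no effect and reference inhibitor for full effect; nearly all actives have a fitted effect of over 55% in size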
Target sequence (P27695 whole entry, looked up): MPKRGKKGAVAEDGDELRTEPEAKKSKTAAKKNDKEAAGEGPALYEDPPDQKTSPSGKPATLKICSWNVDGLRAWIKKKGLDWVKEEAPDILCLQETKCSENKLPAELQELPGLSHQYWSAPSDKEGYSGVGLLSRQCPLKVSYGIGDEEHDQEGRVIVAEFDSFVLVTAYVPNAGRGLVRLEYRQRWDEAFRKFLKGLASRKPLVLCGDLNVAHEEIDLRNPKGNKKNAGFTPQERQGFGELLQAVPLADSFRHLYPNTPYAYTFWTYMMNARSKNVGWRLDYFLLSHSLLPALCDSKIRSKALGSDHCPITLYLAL
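Enzyme (0.75 nM final) and test compound are incubated 15 min at room temperature before adding 50 nM quenched THF abasic-site duplex. Cleavage dequenches TAMRA, followed at 525/598 nm over three reads one minute apart.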
L3MBTL1 inh = blocks human L3MBTL1 | AID 485360 | Potency, µM (series often up to 57.1 µM), for inactives: at the top dose activity, negative = inhibition, hits mostly inhibitors | AlphaScreen L3MBTL1–H3K9me1 peptide binding | hit rate 0.66% among 230,000 | Q9Y468; further: on the % scale 0 is the no-effect control and ±100 the full control effect; nearly all actives have a fitted effect of over 60% in size
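AlphaScreen assay: L3MBTL1 (50 nM final) was preincubated 30 min at room temperature with biotinylated H3(1-15)K9me1 peptide (75 nM final), then 30 min with library compounds; streptavidin donor and nickel chelate acceptor beads (10 ug/mL final) added, 30 min dark.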
An asterisk follows results filed as active; ? = inconclusive; / = not tested or not shown; [ ] = another dose, or the depositor's remark. Rows were chosen to be rich in hits. Some 2.5% of all compounds tested hit in one or more screens of this group. The call rests on the fitted dose curve; in most records, active means well fitted curve in the direction sought with a large enough effect; inconclusive means small, poorly fitted or top-dose-only effect, or another doubt; inactive means no such curve, though single readings can be large; an effect the other way counts as inactive or inconclusive. Potency means the concentration at half of the fitted maximal effect.

SMILES	POLK inh	POLB inh	POLI inh	Pol eta inh	APEX1 inh	L3MBTL1 inh
CCOc1ccc2c(=O)c(Oc3ccccc3OCC)coc2c1	-14%	-17%	89µM*	-6%	?	/
CCc1ccc2[nH]c(=O)c(-c3ccccc3)c(O)c2c1	-1%	8%	40%	-15%	18%	0%
CC(C)CCNC(=O)c1onc(CSc2ccccn2)c1C(=O)NCCC(C)C	-17%	/	?	-21%	/	/
CSc1ccc(Cn2nnc(C(=O)Nc3ccc(C)cc3Cl)c2N)cc1	-7%	0%	10%	-18%	/	/
CC12CCC(C(N)=O)(c3nc4ccccc4nc31)C2(C)C (configuration not stated)	1%	89µM*	-9%	-5%	0%	-3%
COc1ccc(N=Cc2ccccc2O)cc1	-7%	/	-17%	-7%	/	/
O=C(COc1ccc(/C=C\[N+](=O)[O-])cc1)N1CCOCC1	-20%	-24%	32µM*	32µM*	?	47%
COc1cccc(N2CCN(S(=O)(=O)c3ccc4c(c3)NC(=O)CS4)CC2)c1	-28%	-10%	55%	-19%	0%	/
CC(=O)NCc1cc(Cl)c2cccnc2c1O	/	/	/	/	0%	22µM*
C#CCOC(=O)c1ccccc1C(=O)O	-8%	0%	79µM*	6%	-2%	5%
COc1ccc(S(=O)(=O)c2nnn(-c3cc(Cl)c(OC)cc3OC)c2C)cc1	-12%	0%	?	89µM*	/	/
O=C(Cn1ncc2c(Cl)cccc21)NCc1cccc(Br)c1	5%	-11%	?	2%	/	/
Oc1ccc2c(c1)OCO2	/	/	/	/	1%	/
COc1ccccc1NS(=O)(=O)c1cc(NC(=O)CNC(=O)c2ccc(C)s2)ccc1Cl	-28%	19%	79µM*	?	?	-13%
COc1cc(/C=C2/CC/C(=C/c3ccc(O)c(OC)c3)C2=O)ccc1O	?	18µM*	40µM*	35µM*	3%	-14%
Cc1cc(=O)oc2cc(Oc3ccc([N+](=O)[O-])cc3[N+](=O)[O-])ccc12	-8%	-4%	79µM*	?	14%	3%
CC1CN(C2=Nc3cccc4cccc2c34)CC(C)O1 (configuration not stated)	12%	19%	25µM*	-7%	8%	-18%
CCC(C(=O)C(C)C(O)C(C)CCc1ccc(C)c(O)c1C(=O)O)C1OC(CC)(C2CC[C@@](O)(CC)C(C)O2)CC1C (some centres not stated)	-9%[60.1 µM]	/	/	/	/	/
Cc1ccc(S(=O)(=O)c2cn(Cc3ccccc3F)c3cc4c(cc3c2=O)OCO4)cc1	1%	0%	4%	5%	/	/
NS(=O)(=O)c1ccc(CCNC(=O)COC(=O)Cc2ccc([N+](=O)[O-])cc2)cc1	-2%	/	8%	-8%	-5%	2%
S=C(Nc1ccc2nsnc2c1)N1CCCCC1	-10%	2%	3.5µM*	-9%	-9%	-1%
O=C(Nc1cccc2ccccc12)c1ccc([N+](=O)[O-])o1	2%	3%	?	15%	-14%	2%
O=C(COC(=O)/C=C/c1ccc(F)cc1)Nc1nnc(-c2ccccc2)o1	?	/	35%	?	-32%	7%
NC1=NN(c2c(Cl)cc(Cl)cc2Cl)C(=O)C1	-11%	/	7%	-16%	/	/
CCCCNc1c(-c2ccc(OC)c(SC3CCCCC3)c2)nc2ccc(C)cn12	-17%	/	-15%	-27%	22%	-14%
CC(Oc1ccccc1)C(=O)N=Nc1c(O)[nH]c2ccc([N+](=O)[O-])cc12 (configuration not stated)	-12%	-25%	79µM*	35µM*	0%	/
COc1ccc(/C=C2/C(=O)N(c3cccc(F)c3)N=C2C)c(OC)c1	-9%	28%	1.1µM*	11%	-10%	0%[2.29 µM]
